SKKanGAS inh: blocks kanamycin growth of S. pyogenes SKKanGAS strain; AID 1662; inhibition, % at 7.5 µM; actives 1.3% (n = 300,000); BacTiter-Glo, 6 h;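 active = mean replicate score, as percent of positive control median, at least 50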;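 also: strain carries kanamycin resistance gene driven by streptokinase promoter and grows in 40 µg/ml kanamycin; loss of luminescence reflects streptokinase promoter inhibition or plain growth inhibition; 0% = median of DMSO wells and 100% = positive control at its reference dose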
TIM10 inh: growth inhibitors of TIM10 yeast strain. S. cerevisiae TIM10 strain growth, BacTiter-Glo luminescence, 24 h. inhibition, % at 10 µM. actives 1.4% (n = 330,000). AID 463195;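 active = inhibition of 40% or more at the single tested concentration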;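 also: wild-type TIM10 isogenic control strain grown at permissive 25 °C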
tim10-1 inh: inhibits growth of tim10-1 mutant yeast; AID 463190; actives 2.2% (n = 330,000); S. cerevisiae tim10-1 ts strain growth, BacTiter-Glo, 24 h; inhibition, % at 20 µM;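 active = inhibition of at least 40%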;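 also: mutant grown at 25 °C; 0% = DMSO wells with yeast and 100% = wells holding no yeast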
tim23-1 inh: growth inhibitors of tim23-1 mutant yeast; AID 463212; S. cerevisiae tim23-1 growth, BacTiter-Glo luminescence, 24 h; actives 1.3% (n = 330,000); inhibition, % at 20 µM;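 active = growth inhibition of the mutant yeast at or above 50%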;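 also: temperature-sensitive mutant grown at 25 °C; plate controls were DMSO-treated mutant yeast for no effect and medium wells lacking yeast for full effect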
NALP3 yeast inh: inhibitors of NALP3 inflammasome in yeast | actives 0.39% (n = 330,000) | inhibition, % at 10 µM | Yeast reconstituted NLRP3/ASC/caspase-1, beta-gal luminescence, 24 h;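 active = inhibition of 50% or more; inactive = inhibition below 50%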;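 also: plate controls were induced DMSO wells for no effect and uninduced yeast grown without galactose for full effect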
NALP3 yeast conf: confirmation of NALP3 inhibitors in yeast | shares compounds with NALP3 yeast inh | yeast expressing human NALP3, luminescence | inhibition, % at 10 µM | actives 81% (n = 1,300); in the data active = inhibition above about 48%
Casp1-ASC yeast: active in yeast caspase-1-ASC counter-screen for NALP3 inhibitors; shares compounds with NALP3 yeast inh; yeast expressing Caspase-1-ASC, luminescence counter screen; inhibition, % at 10 µM; actives 66% (n = 1,000)
NALP3 retest: confirmation retest of NALP3 inhibitors in yeast; yeast expressing human NALP3, luminescence read-out; inhibition, % at 10 µM; shares compounds with NALP3 yeast inh; actives 53% (n = 1,000)
tim10-1 conf: tim10-1 yeast growth inhibition, confirmed; S. cerevisiae tim10-1 ts strain growth, BacTiter-Glo, 24 h; inhibition, % at 20 µM; shares compounds with tim10-1 inh; actives 56% (n = 7,400);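 active = inhibition of yeast growth at or above a set limit in either of two repeat tests at 20 µM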;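 also: tim10-1 mutant grown at permissive 25 °C to find synthetic lethal compounds; 0% = DMSO yeast wells and 100% = medium wells without yeast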
* = called active by the depositor; . = no result shown. An excerpt weighted towards active compounds, which were near 4.6% of everything screened. Rule as the data show it, unless noted: active = inhibition above about 50%; inactive = the rest.

SMILES	SKKanGAS inh	TIM10 inh	tim10-1 inh	tim23-1 inh	NALP3 yeast inh	NALP3 yeast conf	Casp1-ASC yeast	NALP3 retest	others
COc1ccc(OC)c(-c2csc(NC(=O)C3COc4ccccc4O3)n2)c1 (configuration not stated)	20.5	16.9	8.8	-1.3	31.6	.	.	.
CN(C)c1cc2c(c(N(C)C)c1)C(=O)c1ccccc1C2=O	-1.7	16.9	44.1*	24.2	52.1*	47.5	50.6*	49.9	tim10-1 conf=33.5*
O=C(Cc1ccccc1)Oc1coc(CSc2ncccn2)cc1=O	-4.5	19.2	5.9	25.5	-11.3	.	.	.
COc1ccccc1NC(=O)C1CC(C(C)C)OC1=O (configuration not stated)	-0.9	11.7	9.2	11.1	3.9	.	.	.
O=C(COc1ccccc1)N1CCN(C(=O)c2ccccc2F)CC1	-2.3	-7.3	-13.2	7.4	-8.2	.	.	.
O=C(Nc1ccccc1)c1ccc(S(=O)(=O)N2CCCCC2)cc1	-6.8	30.6	27.8	26.9	51.6*	63.5*	40.6	36.6
CN(C)c1ccc(C(=O)/C=C/c2ccccc2)cc1	4.7	16.3	20.6	4.9	52.5*	72.2*	42.9	39.9
COc1cccc(NC(=O)CN(C)C(=O)CCNS(=O)(=O)c2ccc(C)cc2)c1	.	-6.8	-14.7	-9.5	9.1	.	.	.
COc1ccc(-c2cc(-c3ccccc3)c(C#N)c(=S)[nH]2)cc1	-1.6	32.8	16.4	41.3	2.3	.	.	.
Cc1ccc(S(=O)(=O)N2C[C@@H]3[C@H]4CC[C@H](C4)[C@@H]3[C@@H](C)[C@H]2c2ccn(Cc3ccccc3)c2)cc1	.	-0.3	21.4	37.0	.	.	.	.
Cn1nc(C(F)(F)F)c(-c2ccc(Br)cc2)c1NC(=O)c1cccnc1	41.0	12.0	22.7	8.9	21.5	.	.	.
CC1CCCN(c2ncnc3c2cnn3-c2ccccc2)C1 (configuration not stated)	-6.6	-2.9	15.6	31.4	53.8*	61.5*	.	.
COc1cccc2oc3cc(C#CC4(O)CCCCC4)ccc3c(=O)c12	35.5	0.1	32.6	9.1	56.5*	59.8*	62.2*	47.5
O=C1C(=C(c2ccccc2)c2ccccc2)Nc2ccccc21	10.4	5.9	-10.8	27.2	62.2*	7.9	.	.
CN(c1ccccc1)S(=O)(=O)c1ccc(NC(=S)NC(=O)c2ccccc2)cc1	9.5	6.5	18.7	12.8	1.2	.	.	.
Cc1cc(S(=O)(=O)N2CCCCCC2)c(Cl)cc1Cl	22.2	1.0	2.5	-5.1	61.4*	64.3*	70.5*	49.8
COc1cccc2c1nc(C)c1cc(C)oc12	-4.5	6.1	20.5	17.4	-5.4	.	.	.
Cc1sc2ncnc(N3CCOCC3)c2c1C	4.8	10.5	16.6	8.4	15.2	.	.	.
COc1ccccc1C(=O)Nc1ccccc1SC(=O)c1ccccc1OC	22.4	39.0	42.5*	42.1	29.6	.	.	.	tim10-1 conf=36.9*
Cc1ccc(C(=O)C(C)OC(=O)CN2C(=O)NC3(CCCC3)C2=O)cc1 (configuration not stated)	-17.3	0.2	13.3	4.1	19.5	.	.	.
COc1ccccc1-c1ccc(/C=C2\C=CC(=O)O2)o1	6.3	26.9	47.8*	23.4	16.9	.	.	.	tim10-1 conf=36.4*
Cc1ccc(/C=C2\SC(=S)N(c3cccnc3)C2=O)cc1	6.6	10.3	1.3	8.2	54.1*	23.7	.	.
CCCNC(=O)C(Cc1ccc(Br)cc1)NC(=O)c1ccc(C#N)cc1 (configuration not stated)	.	-11.5	7.1	-16.4	5.4	.	.	.
O=C(Nc1nccs1)c1cc2c(s1)-c1ccccc1OC2	39.5	22.1	59.0*	25.1	53.8*	66.8*	14.2	18.1	tim10-1 conf=5.2
Cc1ccccc1OCC(=O)Nc1ccc(S(=O)(=O)N2CCCC2)cc1	6.0	25.2	49.4*	23.4	5.4	.	.	.	tim10-1 conf=37.1*
SMILES	SKKanGAS inh	TIM10 inh	tim10-1 inh	tim23-1 inh	NALP3 yeast inh	NALP3 yeast conf	Casp1-ASC yeast	NALP3 retest	others
O=C(CSc1nnc(C2CC2)n1CC1CCCO1)Nc1ccc(Cl)cc1 (configuration not stated)	-3.4	8.0	-12.2	1.6	1.0	.	.	.
O=C(O)c1ccc(N=Nc2c(O)ccc3ncccc23)cc1	12.2	15.1	42.1*	36.6	55.3*	82.3*	54.3*	53.3*	tim10-1 conf=34.0*
O=C(COC(=O)c1ccc([N+](=O)[O-])o1)Nc1ccc(F)cc1	.	-105.8	-138.7	15.0	9.2	.	.	.
CCCCn1c(N)c(N(Cc2ccccc2OC)C(=O)c2cc(=O)[nH]c3ccccc23)c(=O)[nH]c1=O	-10.3	-5.7	20.3	-4.4	17.8	.	.	.
O=C(CCc1nnc2n(Cc3ccccc3Cl)c(=O)c3ccccc3n12)NCCCN1CCOCC1	-2.3	0.2	2.9	4.3	4.1	.	.	.
Clc1ccc(-c2nnc3sc(-c4ccc(Br)o4)nn23)cc1	.	-29.4	-29.4	-5.2	6.2	.	.	.
O=C1CNC(=S)N1c1nc2ccccc2s1	28.8	21.1	-11.5	43.2	53.6*	62.5*	53.7*	59.0*
O=C1/C(=C/c2cccnc2)SC(=S)N1CCc1ccccc1	-2.4	-25.5	9.1	22.5	50.0*	13.6	.	.
O=C1/C(=C/c2cccnc2)SC(=S)N1c1ccc(O)cc1	-20.7	-2.1	5.9	-9.7	87.3*	89.2*	90.0*	74.0*
CCOC(=O)C1NN=C(C(=O)c2ccccc2)C1c1ccccc1 (configuration not stated)	-2.0	18.2	15.7	26.0	4.0	.	.	.
O=c1oc2ccc(Cl)cc2cc1-c1nnc(Nc2cccc(C(F)(F)F)c2)s1	-2.8	4.9	8.6	13.8	9.5	.	.	.
CCCOc1cc(C)c(S(=O)(=O)N2CCOCC2)cc1C	-1.9	8.7	7.9	18.3	57.4*	52.2*	.	.
Cc1ccc(/C=N/NC(=O)C2COc3ccccc3O2)s1 (configuration not stated)	-14.5	11.0	25.9	8.3	25.7	.	.	.
O=C(CN(C1CCCCC1)S(=O)(=O)c1ccc(F)cc1)Nc1ccc2c(c1)OCO2	-2.1	21.7	45.3*	35.8	50.9*	56.3*	44.7	35.0	tim10-1 conf=20.9
CCCSc1ccc2nc(-c3ccccc3)cn2c1	9.4	27.0	44.9*	35.6	51.3*	60.9*	72.2*	60.8*	tim10-1 conf=18.1
COc1ccc(CN(CCC(C)C)S(=O)(=O)c2ccccc2Br)cc1	.	-21.4	21.3	34.1	.	.	.	.
Cc1sc2ncn(CC(=O)N3CCN(c4ccccn4)CC3)c(=O)c2c1S(=O)(=O)N1CCCCC1	-0.4	-1.7	9.8	8.6	12.6	.	.	.
CCOC(=O)C1CCN(S(=O)(=O)c2ccc3c(c2)CCN3C(C)=O)CC1	-4.4	19.4	22.0	28.6	1.9	.	.	.
COc1ccc(CCNC(=O)COC(=O)COc2ccc(C#N)cc2)cc1	-0.4	6.8	9.5	27.8	10.3	.	.	.
Nc1c(-c2cccc(Cl)c2)cnn1-c1cccc(C(F)(F)F)c1	32.1	16.8	17.3	30.9	53.5*	72.5*	65.0*	50.2*

Screens (PubChem)
